# In the library only some 9.3% were active in any assay of this set; here they are far more common.
# NPC1 promoter act = qHTS Assay for NPC1 Promoter Activators; Potency, µM (highest dose often 9.22 µM), inactives show at the top dose activation, usual class: activators; Huh7 NPC1 promoter luciferase reporter, 24 h; 2.4% of 320,000 active; further: % of control where 0% means no effect; nearly all actives have a fitted effect of over 60% in size
#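 Luminescence read-out of NPC1 promoter-driven luciferase in stably transfected Huh7 cells; compounds delivered in DMSO and left 24 h at 37C, 5% CO2, qHTS titration format.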
# FLuc modulator = qHTS profiling assay for firefly luciferase inhibitor/activator using purifed enzyme and Km concentrations of substrates (counterscreen for miR-21 project) | Luciferin 4-monooxygenase (Photinus pyralis), P08659 | AID 588342, 2011 | 6.9% of 360,000 active | Potency, µM (highest dose often 57.5 µM), without a hit: at the highest dose activity change, negative = inhibition, usual class: inhibitors | purified FLuc, Km substrates, luminescence inhibition;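 further: plate controls were vehicle for no effect and reference inhibitor for full effect; nearly all actives have a fitted effect of over 55% in size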
# Target sequence (P08659 whole entry, looked up): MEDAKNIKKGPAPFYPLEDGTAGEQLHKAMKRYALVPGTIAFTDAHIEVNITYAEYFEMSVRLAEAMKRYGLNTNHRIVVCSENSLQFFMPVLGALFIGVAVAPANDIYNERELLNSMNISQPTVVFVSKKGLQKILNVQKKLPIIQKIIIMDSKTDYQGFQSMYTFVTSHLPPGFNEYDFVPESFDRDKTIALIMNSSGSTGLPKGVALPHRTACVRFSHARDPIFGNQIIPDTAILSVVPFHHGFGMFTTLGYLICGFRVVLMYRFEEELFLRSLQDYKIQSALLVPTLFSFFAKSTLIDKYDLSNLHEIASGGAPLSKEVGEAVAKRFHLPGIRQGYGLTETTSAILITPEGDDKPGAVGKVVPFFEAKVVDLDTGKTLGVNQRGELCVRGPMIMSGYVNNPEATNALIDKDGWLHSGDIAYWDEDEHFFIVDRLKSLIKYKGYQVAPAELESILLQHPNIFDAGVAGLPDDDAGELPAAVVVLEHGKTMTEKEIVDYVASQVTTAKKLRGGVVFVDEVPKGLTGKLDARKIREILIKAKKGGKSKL
#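 Purified P. pyralis luciferase (10nM final) with 10uM D-luciferin and 10uM ATP (Km levels) in 50mM Tris acetate pH 7.5, 10mM Mg acetate, 0.01% Tween-20, 0.05% BSA; qHTS 6-point titration, ~60 µM downward; luminescence read.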
# ELG1 genotox = qHTS screen for small molecules that induce genotoxicity in human embryonic kidney (HEK293T) cells expressing luciferase-tagged ELG1. Potency, µM (highest dose often 46 µM), for inactives: top-dose activity change, positive = activation, usual class: activators. HEK293T ELG1-luciferase reporter, luminescence, 16 h. 1.3% of 330,000 active; further: % of control where 0% means no effect; nearly all actives have a fitted effect of over 60% in size
#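 HEK293T cells expressing luciferase-tagged ELG1 were treated with compound or DMSO for 16 hr at 37°C. Luciferase activity was then read after 30 min with ONE-Glo at room temperature; rising signal flags genetic stress.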
# ELG1 repair inh = qHTS screen for small molecules that inhibit ELG1-dependent DNA repair in human embryonic kidney (HEK293T) cells expressing luciferase-tagged ELG1; HEK293T ELG1-luciferase reporter, luminescence, 16 h; DNA damage induced by 5-fluorouridine; AID 504467, 2011; 2.3% of 330,000 active; Potency, µM (doses to about 46.1 µM), without a hit: top-dose activity change, negative = inhibition, actives largely listed as inhibitors; further: on the % scale 0 is the no-effect control and ±100 the full control effect; nearly all actives have a fitted effect of over 55% in size
#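 Luminescence from the luciferase reporter, measured 30 min after ONE-Glo reagent at room temperature, was the read-out. Beforehand, 2,000 cells per well were exposed for 16 hr at 37 °C to 5-fluorouridine together with compound or vehicle.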
# Rab9 promoter act = qHTS Assay for Rab9 Promoter Activators | 2.8% of 320,000 active | Potency, µM (highest dose often 9.22 µM), for inactives: at the top dose activation, negative = inhibition, usual class: activators | AID 485297, 2010 | Huh7 Rab9 promoter-luciferase reporter, luminescence, 24 h; further: % of control where 0% means no effect; nearly all actives have a fitted effect of over 60% in size
#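 Luciferase signal after 10 min detection reagent at ambient indicates Rab9 promoter upregulation; stably transfected Huh7 cells were treated 24 h with compound in DMSO at 37 °C, 5% CO2.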
# SMN2 splice up = qHTS Assay for Enhancers of SMN2 Splice Variant Expression; HEK293 SMN2-luciferase splicing reporter, luminescence, 30-36 h; Potency, µM (series often up to 46.1 µM), inactives show top-dose activity change, positive = activation, actives largely listed as activators; 2.8% of 210,000 active; AID 1458, 2008; further: % of control where 0% means no effect; nearly all actives have a fitted effect of over 55% in size
#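 HEK293 cells carry an SMN2 […]–luciferase reporter in which exon 7 inclusion puts luciferase in frame. Cells were plated 10-12 h before compound addition, then incubated 30-36 h at 37C. ONE-Glo luminescence was read; sodium butyrate at 4.5 mM final served as control.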
# * = called active by the depositor; ? = inconclusive; . = not tested or not shown; [ ] = remark or other dose. The call rests on the fitted dose curve; in most records, active means well fitted curve in the direction sought with a large enough effect; inconclusive means small, poorly fitted or top-dose-only effect, or another doubt; inactive means no such curve, though single readings can be large; an effect the other way counts as inactive or inconclusive. Potency means the concentration at half of the fitted maximal effect.
SMILES,NPC1 promoter act,FLuc modulator,ELG1 genotox,ELG1 repair inh,Rab9 promoter act,SMN2 splice up
COc1ccc(OCC(=O)Nc2ccncc2)cc1,3%,?,-1%,4%,-6%,.
COc1ccc(-c2cc(C(=O)NC3CCCCC3)no2)cc1OC,0%,1%,3%,-18%,6%,.
CCN(CC)S(=O)(=O)c1ccc(N2CCOCC2)c(NC(=O)COc2ccc(C#N)cc2)c1,-5%,15µM*,-7%,0%,-3%,.
CCOc1ccc(NCC(=O)N/N=C/C=C/c2ccccc2)cc1,2%,13µM*,3%,3%,-3%,-4%
Clc1ccc(-c2c[n+]3c(n2-c2ccccc2)SCC3)cc1,-12%,-1%,-9%,7.3µM*,-10%,-14%
COCC(C)n1c(C)cc(C(=O)COC(=O)/C=C/c2cccc(F)c2)c1C (stereo unspecified),-1%,-14%,-11%,0%,-1%,13%
Cc1cc(=O)oc2c(C)c(OCC(=O)N3CCN(C(=O)C4COc5ccccc5O4)CC3)ccc12 (stereo unspecified),-16%,-1%,-11%,?,0%,.
CNC(=O)c1ccc(NC(=O)CCNC(=O)Nc2ccccc2)cc1,-1%,6%,1%,9%,9%,.
Cc1c(C(=O)N(C)C)sc2c1c(=O)n(-c1ccc(F)cc1)c(=O)n2Cc1cc(=O)n2ccccc2n1,.,2%,.,.,.,.
Cc1nn(-c2ccccc2)c(=S)c2ccccc12,-1%,3%,1%,9%,2%,25%
O=C(CNC(=O)c1ccccc1O)N/N=C/c1cc(Br)ccc1OC(=O)/C=C/c1ccco1,-40%,-11%,-4%,4.1µM*,-23%,-103%
Cc1cc(N2C(=O)C(O)=C(C(=O)c3ccc(C)o3)C2c2ccc([N+](=O)[O-])cc2)no1 (stereo unspecified),14%,0%,1%,-4%,10%,.
Cc1ccc(-n2nnc3ccccc3c2=O)cc1C,?,2%[2.3 µM],?,?,3.5µM*,14µM*
Cc1cccn2c(=O)c(/C=C(\C#N)C(=O)NCc3ccco3)c(N3CCCCC3)nc12,-1%,3%,-4%,18µM*,1%,-7%
COc1ccc(-c2nc(NC(=O)CSc3nnc4ccccn34)ns2)cc1,30%,12µM*,-6%,?,2%,18%
O=C(NCc1ccccn1)Nc1ccccc1,?,13µM*,?,?,1.6µM*,.
O=C(COc1ccc(Cl)cc1Cl)N/N=C/c1ccc[nH]1,-44%,13µM*,9%,?,-52%,.
C/C(=N\Nc1ccc2nncn2n1)c1ccccn1,-14%,-12%,?,1.2µM*,-27%,.
COc1ccc(OCC(=O)Nn2c(-c3ccc(C)cc3)nc3ccccc3c2=O)cc1,-3%,2%,0%,-1%,-4%,-34%
COc1ccc(-c2oc(=O)c3cc(OC)c(OC)cc3c2-c2ccc3c(c2)OCO3)cc1,.,.,0%,?,.,.
CCCn1nc(C(=O)NNC(=O)c2cc(S(=O)(=O)NC)ccc2Br)c2ccccc2c1=O,0%,2%,-2%,8.2µM*,3%,.
COc1ccc(-c2ccn(-c3cccc(F)n3)n2)cc1,3.2µM*,15µM*,?,?,2.2µM*,-55%
CCOC(=O)c1cccc(NC(=O)c2ccc(NC(=O)c3ccco3)cc2)c1,-1%,0%,4%,?,3%,.
C=CCNc1nnc(Cl)c2ccccc12,-1%,-2%,0%,11%,-5%,-32%
CN(C)c1ncnc2sc(-c3ccccc3)cc12,3%,15µM*,15%,?,7%,.
SMILES,NPC1 promoter act,FLuc modulator,ELG1 genotox,ELG1 repair inh,Rab9 promoter act,SMN2 splice up
Cc1[nH]n(-c2ccccc2)c(=O)c1N=Nc1ccc(F)cc1,28%,2.7µM*,?,?,?,.
COc1ccc(-c2cc(C(=O)N3CCN(c4ccccc4O)CC3)c3ccccc3n2)cc1OC,21%,9.5µM*,-19%,9.2µM*,-2%,.
Cc1cc(Cl)c2oc(C(=O)NC3CCC(O)CC3)c(C)c2c1 (stereo unspecified),3%,-18%,?,?,9%,.
S=C(NCc1ccc(Cl)cc1)NC1CCN(Cc2ccccc2)CC1,-10%,3%,-2%,18µM*,-11%,-44%
Cc1cc2ccccn2c1C(=O)Nc1cccc(Cl)c1,-18%,13µM*,12%,?,28%,27%
Cc1ccc(CNC(=O)c2cnn3c(C)c(Cc4c(F)cccc4Cl)c(C)nc23)cc1,.,-1%,.,.,.,.
O=C(Cc1nnc(NC(=O)Nc2ccc(Cl)cc2)s1)NCc1ccccc1,-1%,-3%,6%,9%,-8%,-2%
COCCCNC(=O)/C(C#N)=C/c1c(N2CCN(c3ccccc3)CC2)nc2c(C)cccn2c1=O,1%,2%,-14%,21µM*,2%[1.84 µM],.
Cc1cc(C)c2oc(-c3cccc(N)c3)nc2c1,3.5µM*,3.8µM*,?,?,?,.
COc1cccc2[nH]c3c(N4CCC(C(N)=O)CC4)ncnc3c12,2%,-13%,-5%,?,8%,-5%
O=C(NN=C1C2CC3CC(C2)CC1C3)c1ccncc1,1%,5%,2%,4%,5%,-8%
Cn1c(=N)n(CC(=O)c2cccs2)c2ccccc21,20%,11µM*,?,?,24%,?
COc1cc(-c2nc3c(c(C)nn3-c3ccccc3)c3cc(OC)c(OC)cc23)ccc1O,-11%,5%,3%,18µM*,-2%,.
N#CC1=C2SC=C(c3ccc(Br)cc3)N2CCCC1=O,?,5.4µM*,19%,?,1.6µM*,16µM*
CC(C)(C)/C(O)=C(/C#N)c1nc2ccccc2[nH]1,0%,-15%,-12%,23µM*,-2%,-15%
Cc1cc(F)ccc1NC(=O)Nc1ccc2c(c1)OCO2,25%,-4%,?,?,29%,.
Cn1c(=O)n(C/C=C/c2ccccc2)c(=O)c2c1nc1n2CCCN1c1ccc(F)cc1,0%,-1%,-8%,23µM*,11%,-26%
CC1CCN(C(=O)Cn2c(=O)n(Cc3ccco3)c(=O)c3sccc32)CC1,2%,-4%,0%,2%,5%,.
O=S(=O)(Nc1nc2ccccc2nc1Nc1ccc(N2CCOCC2)cc1)c1cc(Cl)ccc1Cl,-5%,15µM*,-4%,?,-8%,-72%
CCCCCn1cnc2c(sc3nc4c(cc32)CSC(C)(C)C4)c1=O,3.5µM*,3.8µM*,?,?,3.2µM*,19%

# Source: PubChem BioAssay
